Screens as filed in PubChem.
The list is not random: actives were taken first. Their share in the collection is about 9.2%.
FLuc counter – qHTS profiling assay for firefly luciferase inhibitor/activator using purifed enzyme and Km concentrations of substrates (counterscreen for miR-21 project); Luciferin 4-monooxygenase (Photinus pyralis), P08659; purified FLuc, Km substrates, luminescence inhibition; Potency, µM (highest dose often 57.5 µM), inactives show at the top dose activity change, negative = inhibition, most hits filed as inhibitors; 6.9% of 360,000 active;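 also: plate controls were vehicle for no effect and reference inhibitor for full effect; nearly all actives have a fitted effect of over 55% in size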
Target sequence (P08659 whole entry, looked up): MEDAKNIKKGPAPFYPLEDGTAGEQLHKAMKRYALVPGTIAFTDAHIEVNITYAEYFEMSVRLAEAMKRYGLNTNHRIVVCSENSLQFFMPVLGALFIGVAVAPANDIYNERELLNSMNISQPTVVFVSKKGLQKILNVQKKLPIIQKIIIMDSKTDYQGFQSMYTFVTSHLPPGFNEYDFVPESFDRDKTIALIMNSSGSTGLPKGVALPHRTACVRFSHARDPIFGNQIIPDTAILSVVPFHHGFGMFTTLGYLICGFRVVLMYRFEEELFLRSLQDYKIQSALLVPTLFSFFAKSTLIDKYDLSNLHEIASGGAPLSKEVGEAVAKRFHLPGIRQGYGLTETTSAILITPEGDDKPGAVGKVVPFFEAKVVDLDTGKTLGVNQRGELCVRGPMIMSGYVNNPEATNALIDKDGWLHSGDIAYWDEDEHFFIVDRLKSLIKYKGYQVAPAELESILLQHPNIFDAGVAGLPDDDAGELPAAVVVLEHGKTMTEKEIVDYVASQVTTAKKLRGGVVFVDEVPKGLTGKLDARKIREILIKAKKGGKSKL
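Purified P. pyralis luciferase, 10 nM final, with Km-level 10 uM D-luciferin and 10 uM ATP in 50 mM Tris acetate pH 7.5, 10 mM Mg acetate, 0.01% Tween-20, 0.05% BSA; 6-point qHTS titration about 60 µM downward; luminescence read.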
ELG1 repair inh – qHTS screen for small molecules that inhibit ELG1-dependent DNA repair in human embryonic kidney (HEK293T) cells expressing luciferase-tagged ELG1. HEK293T ELG1-luciferase reporter, luminescence, 16 h; DNA damage induced by 5-fluorouridine. Potency, µM (doses to about 46.1 µM), inactives show top-dose activity change, negative = inhibition, hits mostly inhibitors. 2.3% of 330,000 active; also: % is scaled to controls: 0 for no effect and ±100 for the full control effect; nearly all actives have a fitted effect of over 55% in size
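HEK293T cells expressing luciferase-tagged ELG1 (2,000/well) received 5-Fluorouridine plus compound or DMSO for 16 hr at 37 °C. Luciferase was read by ONE-Glo luminescence after 30 min at room temperature.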
SMN2 splice up – qHTS Assay for Enhancers of SMN2 Splice Variant Expression | HEK293 SMN2-luciferase splicing reporter, luminescence, 30-36 h | Potency, µM (series often up to 46.1 µM), for inactives: at the top dose activity change, positive = activation, most hits filed as activators | 2.8% of 210,000 active | AID 1458, 2008; also: % of control where 0% means no effect; nearly all actives have a fitted effect of over 55% in size
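qHTS luciferase splicing reporter: luminescence rises when SMN2 exon 7 is included in transfected HEK293 cells. Compound exposure lasted 30-36 h at 37C, with 4.5 mM final sodium butyrate as control, followed by a ONE-Glo read.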
ELG1 genotox – qHTS screen for small molecules that induce genotoxicity in human embryonic kidney (HEK293T) cells expressing luciferase-tagged ELG1 | HEK293T ELG1-luciferase reporter, luminescence, 16 h | Potency, µM (top dose mostly 46 µM), for inactives: top-dose activity change, positive = activation, most hits filed as activators | 1.3% of 330,000 active; also: % of control where 0% means no effect; nearly all actives have a fitted effect of over 60% in size
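Luminescence read-out: rising ELG1-luciferase signal, reflecting elevated ELG1 protein under genetic stress, flags genotoxic compounds. Cells were treated for 16 hr at 37 °C before ONE-Glo detection.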
NPC1 prom act – qHTS Assay for NPC1 Promoter Activators | Potency, µM (highest dose often 9.22 µM), inactives show top-dose activation, actives largely listed as activators | Huh7 NPC1 promoter luciferase reporter, 24 h | 2.4% of 320,000 active; also: % of control where 0% means no effect; nearly all actives have a fitted effect of over 60% in size
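Luminescence read-out of NPC1 promoter-driven luciferase in stably transfected Huh7 cells; compounds delivered in DMSO and left 24 h at 37C, 5% CO2, qHTS titration format.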
Rab9 prom act – qHTS Assay for Rab9 Promoter Activators; Potency, µM (series often up to 9.22 µM), for inactives: at the highest dose activation, negative = inhibition, hits mostly activators; 2.8% of 320,000 active; Huh7 Rab9 promoter-luciferase reporter, luminescence, 24 h; also: % of control where 0% means no effect; nearly all actives have a fitted effect of over 60% in size
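Huh7 cells stably carrying a Rab9 promoter-luciferase reporter, 1500 cells per well in OP-MEM I with 10% FBS, treated with compound 24 hours at 37C. Luciferase activity read by luminescence after 10 minutes with Amplite reagent.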
Numbers without * were called inactive; ? = inconclusive; nt = not tested or not shown; [ ] = dose if it differs, or a comment. Calls follow the shape of the dose curve; as a rule, active = well fitted curve in the direction sought with a large enough effect; inconclusive = small, poorly fitted or top-dose-only effect, or another doubt; inactive = no such curve, though single readings can be large; an effect the other way counts as inactive or inconclusive. Potency is read from the fitted curve at half-maximal effect.

SMILES	FLuc counter	ELG1 repair inh	SMN2 splice up	ELG1 genotox	NPC1 prom act	Rab9 prom act
Cc1ccc2scc(N3CCN(c4ccccc4)CC3)c(=O)c2c1	17µM*	nt	nt	nt	nt	nt
Cc1cccc(NC(=O)COc2ccc(Br)cc2/C=N/O)c1	5.4µM*	?	18µM*	?	4µM*	4µM*
CN(C)C(=O)c1ccc(NC(=O)CSc2nnc(-c3ccc4c(c3)OCO4)o2)cc1	1%	17%	nt	7%	7%	0%
CCc1ccc(NC(=O)CN2C(=O)C(c3ccc(C)cc3)=NC23CCCCC3)cc1	-3%	nt	-9%	nt	nt	nt
O=C(/C=C/c1cc([N+](=O)[O-])ccc1OC(F)F)NCc1ccc(Cl)cc1	0%	-20%	-14%	-5%	0%	1%
CCCN=Cc1sc2ccc(OCC)cc2c1O	12µM*	?	3%	23µM*	?	3.2µM*
Cc1ccc(O)c(NC(=O)c2cc(-c3cccs3)on2)c1	2.1µM*	?	nt	18µM*	18%	-1%
COc1ccc(C(=O)NCC2OCCc3ccccc32)cc1 (stereo not given)	15µM*	?	-18%	7%	29%	17%
Cc1ccc(CNC(=O)CSc2cc(C)[nH]c(=O)n2)cc1	-13%	nt	nt	nt	nt	nt
O=C(CNC(=O)c1ccc(Cl)cc1Cl)OCC(=O)N1CCCC1=O	5%	21%	nt	1%	-2%	0%
COc1ccc(Cl)cc1NC(=O)CN(C)C(=O)C12CC3CC(CC(Cl)(C3)C1)C2	2%	18µM*	nt	-6%	-2%	-10%
CCOc1ncccc1C(=O)OCc1ccc(C(=O)OC)cc1	?	?	14µM*	?	10%	-15%
O=C(COC(=O)Cn1ccc(=O)[nH]c1=O)Nc1ccc(F)cc1	nt	27%	nt	-4%	nt	nt
CN(C)S(=O)(=O)c1ccc(NC(=O)CSc2nc3ccccc3n2-c2ccccc2)cc1	4%	?	-66%	-3%	-7%	-18%
Fc1ccc(-c2ncc3ccccn23)cc1	-15%	?	nt	7%	0%	0%
C/C(=N\OC(=O)c1ccc(F)cc1)c1sc(-c2ccccc2)nc1C	5%	?	20µM*	?	2µM*	1.6µM*
CCCCCCCCCCCCCCCC(=O)C1=C(O)C(CO)OC1=O (stereo not given)	nt	nt	-9%	nt	nt	nt
CCOc1ccc2c(c1)NC(c1cccs1)=NC(c1ccc(F)cc1)=N2	?	nt	3%	nt	nt	nt
CCN1CCCC1CNC(=O)c1cc2c(C)nc3ccccc3c2o1 (stereo not given)	-2%	-1%	-10%	11%	1%	-17%
CC(C)(C)C(=O)Cn1ncc(N2CCCC2)c(Br)c1=O	?	?	24%	?	?	4µM*
CCOc1ccc(S(=O)(=O)NCc2ccncc2)cc1NC(=O)c1ccccc1	-2%	4.1µM*	nt	?	-25%	-26%
CN(CC(=O)Nc1ccc(N2CCOCC2)cc1)C(=O)c1cc(S(=O)(=O)N(C)C)ccc1Cl	15µM*	?	nt	13%	-2%	0%
CCc1ccccc1NC(=O)CN(C)C(=O)COC(=O)c1ccco1	nt	3%	nt	0%	nt	nt
CC1(C)Cc2c(cnn2-c2ccccc2)C(NC(=O)CCN2CCCCO2)C1 (stereo not given)	1%	8%	nt	2%	-3%	-1%
Oc1[nH]c2ccccc2c1/C=N/N1CCCCC1	-17%	?	-12%	0%	4%	4%
SMILES	FLuc counter	ELG1 repair inh	SMN2 splice up	ELG1 genotox	NPC1 prom act	Rab9 prom act
CCOc1cc(-c2nc(-c3ccccc3)c(-c3cc([N+](=O)[O-])ccc3C)[nH]2)ccc1O	5%	nt	-2%	nt	nt	nt
CCN(CCS(=O)(=O)c1ccc(Cl)cc1)C(=O)Nc1ccccc1	1%	-14%	nt	1%	-3%	-4%
CC(=O)c1cccc(NC(=O)Nc2ccc3c(c2)OCO3)c1	4.8µM*	?	nt	2%	3.5µM*	2.5µM*
CCCCc1ccc(NC(=O)N2CCNC(=O)C2CC(=O)Nc2ccsc2C(=O)OC)cc1 (stereo not given)	?	23µM*	nt	-3%	-4%	-2%
Cc1ccc(SCC(=O)NC2CCS(=O)(=O)C2)cc1C (stereo not given)	-1%	0%	nt	-1%	-2%	1%
Nc1ccc2c(c1)C/C(=C/c1ccco1)C2=O	0.6µM*	?	?	21µM*	2.8µM*	2µM*
CCCCC[C@H](O)/C=C/C=C\CCCCCCCC(=O)O	nt	nt	3%	nt	nt	nt
CCOc1ccc(C(=O)N2CCc3ccccc32)cc1	15µM*	?	nt	?	3.5µM*	0.89µM*
COc1cccc(NC(=O)Nc2ccc3c(c2)CCC3)c1	4.3µM*	?	nt	11%	2.2µM*	1.6µM*
CCOC(=O)C(=O)Nc1cc(C)on1	1.7µM*	?	nt	?	2.8µM*	1.6µM*
N/C(=N\OC(=O)CCCOc1ccccc1)c1ccccn1	17µM*	?	3%	10%	5%	9%
O=[N+]([O-])c1ccc(Cl)c(S(=O)(=O)Nc2ccc(-c3ccc(N4CCOCC4)nn3)cc2)c1	15µM*	?	nt	6%	7%	-2%
Cc1cccc(NC(=O)N2CCC(CN3CCCCCC3)CC2)c1C	-1%	nt	nt	nt	nt	nt
CC1CCCC(C)N1C(=O)CN1C(=O)NC2(CCOc3ccccc32)C1=O (stereo not given)	4%	2%	nt	0%	-4%	-2%
CCOc1ccc(N/C=C/C(=O)c2ccc(OC)cc2)c([N+](=O)[O-])c1	0.85µM*	?	-25%	?	0.4µM*	1.1µM*
Cc1ccc(Cl)c(OCC(=O)Nc2ccccc2N2CCCCC2)c1	4%	-4%	nt	27%	-3%	0%
Cc1ccc(C(=O)NCC(=O)OCC(=O)NCCNC(=O)COC(=O)CNC(=O)c2ccc(C)cc2)cc1	8%	0%	nt	3%	-5%	0%
CCOC(=O)N1CCC(NC(=O)c2cnn(-c3ccc(C)cc3)c2C2CCN(C(=O)OC(C)(C)C)CC2)CC1	5%	nt	nt	nt	nt	nt
